Laboratory results: PubChem BioAssay (NCATS)
Records with an inconclusive call do not appear. A call without a number means that no potency is given here. A number with no mark means an inactive call. Activity calls are given as the source filed them. Calls come from the whole dose curve; as a rule, active = well fitted curve in the direction sought with a large enough effect; inconclusive = small, poorly fitted or top-dose-only effect, or another doubt; inactive = no such curve, though single readings can be large; an effect the other way counts as inactive or inconclusive.

Legend:
MKL-1 = assay: qHTS assay to identify novel small-molecules to repurpose for Merkel cell carcinoma treatment (AID 1296009); conditions: MCC and control cell lines, CellTiter-Glo viability, 72 h; series mostly up to 46 µM; note: nearly all actives have a fitted effect of over 60% in size
Procedure, shortened: (§1)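 After compound transfer in DMSO, plates were kept 72 hr at 37 degree celsius. Luminescent ATP signal from CellTiter-Glo served as viability measure, normalized against DMSO and no-cell controls.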

MKL-2 = assay: as above; conditions: MCC and control cell lines, CellTiter-Glo viability, 72 h; series mostly up to 46 µM
Procedure, shortened: as §1

UISO = assay: as above; conditions: MCC and control cell lines, CellTiter-Glo viability, 72 h; series mostly up to 46 µM
Procedure, shortened: as §1

WaGa = assay: as above; conditions: MCC and control cell lines, CellTiter-Glo viability, 72 h; series mostly up to 46 µM
Procedure, shortened: as §1

C33A = assay: Primary qHTS to identify gynecologic anti-cancer compounds using libraries of approved drugs and bioactive compounds (AID 1345084); conditions: Gynecologic cancer cell panel viability, ATPlite luminescence, 48 h; series mostly up to 57.5 µM; note: nearly all actives have a fitted effect of over 55% in size; note: potency is the fitted concentration of half-maximal effect
Procedure, shortened: (§2)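 Cells, 1,000 per well, were allowed to settle for 16 h at 37 C before compound addition. Five concentrations were tested for 48 h, and viability was read by ATPlite luminescence after 15 min at room temperature.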

CAOV3 = assay: as above; conditions: Gynecologic cancer cell panel viability, ATPlite luminescence, 48 h; series mostly up to 57.5 µM
Procedure, shortened: as §2

CASKI = assay: as above; conditions: Gynecologic cancer cell panel viability, ATPlite luminescence, 48 h; series mostly up to 57.5 µM
Procedure, shortened: as §2

Es-2 = assay: as above; conditions: Gynecologic cancer cell panel viability, ATPlite luminescence, 48 h; series mostly up to 57.5 µM
Procedure, shortened: as §2

HeLa = assay: as above; conditions: Gynecologic cancer cell panel viability, ATPlite luminescence, 48 h; series mostly up to 57.5 µM
Procedure, shortened: as §2

SMILES | Potency (MKL-1) | Potency (MKL-2) | Potency (UISO) | Potency (WaGa) | Potency (C33A) | Potency (CAOV3) | Potency (CASKI) | Potency (Es-2) | Potency (HeLa)
CCCc1ccc(OCC(=O)N2CCN(C(=O)COc3ccc(CCC)cc3OC)CC2)c(OC)c1 | inactive | inactive | inactive | inactive | inactive | inactive | inactive | inactive | inactive
CCOc1ccc(NS(=O)(=O)c2ccc(N)cc2)nn1 | inactive | inactive | inactive | inactive | inactive | inactive | inactive | inactive | inactive
CN1[C@@H]2CC[C@H]1CC(NC(=O)n1c(=O)[nH]c3ccccc31)C2 (some centres not stated) | inactive | inactive | inactive | inactive | inactive | inactive | inactive | inactive | inactive
CCCCC(=O)OCC(=O)[C@H]1[C@H](C)C[C@H]2[C@@H]3C[C@H](F)C4=CC(=O)C=C[C@]4(C)[C@@]3(F)[C@@H](O)C[C@@]21C | inactive | inactive | inactive | inactive | inactive | inactive | inactive | inactive | inactive
O=c1[nH]c(=O)n([C@H]2O[C@H](CO)[C@@H](O)[C@@H]2O)cc1/C=C\Br | inactive | inactive | inactive | inactive | inactive | inactive | inactive | inactive | inactive
CCCC(CCC)(C(=O)OCC)C(=O)OCC | inactive | inactive | inactive | inactive | inactive | inactive | inactive | inactive | inactive
CO/N=C(/C(=O)N[C@@H]1C(=O)N2C(C(=O)O)=C(Cn3nnc(C)n3)CS[C@H]12)c1csc(N)n1 | inactive | inactive | inactive | inactive | inactive | inactive | inactive | inactive | inactive
O=C1CC(c2ccc(Cl)cc2)CC(=O)N1 | inactive | inactive | inactive | inactive | inactive | inactive | inactive | inactive | inactive
O=C(O)CCCC[P+](c1ccccc1)(c1ccccc1)c1ccccc1 | inactive | inactive | inactive | inactive | inactive | inactive | inactive | inactive | inactive
CN(C)CCCOC1(Cc2ccccc2)CCCCCC1 | inactive | inactive | inactive | inactive | inactive | inactive | inactive | inactive | inactive
CC(C)(C)c1nnc(NS(=O)(=O)c2ccccc2)s1 | inactive | inactive | inactive | inactive | inactive | inactive | inactive | inactive | inactive
COc1cc(C(=O)NC2CCCNC2)cc(OC)c1OC (configuration not stated) | inactive | inactive | inactive | inactive | inactive | inactive | inactive | inactive | inactive
Cc1c(F)cc2c(=O)c(C(=O)O)cn3c2c1CCC3C (configuration not stated) | inactive | inactive | inactive | inactive | inactive | inactive | inactive | inactive | inactive
CCOC(=O)C(=O)c1csc(NC=O)n1 | inactive | inactive | inactive | inactive | inactive | inactive | inactive | inactive | inactive
CN1CCCN=C1/C=C/c1cccs1 | inactive | inactive | inactive | inactive | inactive | inactive | inactive | inactive | inactive
Cc1ccc(-c2ccccc2C#N)cc1 | inactive | inactive | inactive | inactive | inactive | inactive | inactive | inactive | inactive
CC(=O)N(c1onc(C)c1C)S(=O)(=O)c1ccc(N)cc1 | inactive | inactive | inactive | inactive | inactive | inactive | inactive | inactive | inactive
Cc1ccc(C(=O)C(=O)O)cc1C | inactive | inactive | inactive | inactive | inactive | inactive | inactive | inactive | inactive
CC(NC(CCc1ccccc1)C(=O)O)C(=O)N1C(=O)N(C)CC1C(=O)O (configuration not stated) | inactive | inactive | inactive | inactive | inactive | inactive | inactive | inactive | inactive
COC(=O)c1c(Cl)c(Cl)c(C(=O)OC)c(Cl)c1Cl | inactive | inactive | inactive | inactive | inactive | inactive | inactive | inactive | inactive
CCN1CCN(C(=O)N[C@@H](C(=O)N[C@@H]2C(=O)N3[C@@H]2SC(C)(C)[C@H]3C(=O)O)c2ccccc2)C(=O)C1=O | inactive | inactive | inactive | inactive | inactive | inactive | inactive | inactive | inactive
CCCCCCCCCCCCCCCCCCN(C)C | inactive | inactive | inactive | inactive | inactive | inactive | inactive | inactive | inactive
Cc1ccc2ccc(Cl)cc2n1 | inactive | inactive | inactive | inactive | inactive | inactive | inactive | inactive | inactive
CC(Oc1c(Cl)cccc1Cl)C1=NCCN1 (configuration not stated) | inactive | inactive | inactive | inactive | inactive | inactive | inactive | inactive | inactive

SMILES | Potency (MKL-1) | Potency (MKL-2) | Potency (UISO) | Potency (WaGa) | Potency (C33A) | Potency (CAOV3) | Potency (CASKI) | Potency (Es-2) | Potency (HeLa)
Nc1c(I)cc(I)c(C(=O)N(CCC(=O)O)c2ccccc2)c1I | inactive | inactive | inactive | inactive | inactive | inactive | inactive | inactive | inactive
CC(=O)[C@H]1CC[C@H]2[C@@H]3C=CC4=CC(=O)CC[C@@]4(C)[C@@H]3CC[C@]12C | inactive | inactive | inactive | inactive | inactive | inactive | inactive | inactive | inactive
CC(=O)CC/C=C(\C)CC/C=C(\C)CC/C=C(\C)CCC=C(C)C | inactive | inactive | inactive | inactive | inactive | inactive | inactive | inactive | inactive
C[N+]1(C)CCC(OC(=O)C(O)(c2ccccc2)C2CCCC2)C1 (configuration not stated) | inactive | inactive | inactive | inactive | inactive | inactive | inactive | inactive | inactive
COc1cc(C=O)ccc1O | inactive | inactive | inactive | inactive | inactive | inactive | inactive | inactive | inactive
CC(C)OP(=O)(CP(=O)(OC(C)C)OC(C)C)OC(C)C | inactive | inactive | inactive | inactive | inactive | inactive | inactive | inactive | inactive
CCO[C@H](Cc1ccc(OCCc2ccc(OS(C)(=O)=O)cc2)cc1)C(=O)O | inactive | inactive | inactive | inactive | inactive | inactive | inactive | inactive | inactive
O=C(Oc1ccccc1)c1ccccc1O | inactive | inactive | inactive | inactive | inactive | inactive | inactive | inactive | inactive
CC(=O)N[C@@H](CCC(N)=O)C(=O)O | inactive | inactive | inactive | inactive | inactive | inactive | inactive | inactive | inactive
O=C(OCC1(COC(=O)c2cccnc2)CCCC(COC(=O)c2cccnc2)(COC(=O)c2cccnc2)C1O)c1cccnc1 | inactive | inactive | inactive | inactive | inactive | inactive | inactive | inactive | inactive
O=C(c1ccco1)N1CCNCC1 | inactive | inactive | inactive | inactive | inactive | inactive | inactive | inactive | inactive
C[C@@H](C1=C(CCN(C)C)Cc2ccccc21)c1ccccn1 | inactive | inactive | inactive | inactive | inactive | inactive | inactive | inactive | inactive
C=CCOc1cc(Cl)ccc1C(=O)NCCN(CC)CC | inactive | inactive | inactive | inactive | inactive | inactive | inactive | inactive | inactive
COCCc1ccc(OCC2CO2)cc1 (configuration not stated) | inactive | inactive | inactive | inactive | inactive | inactive | inactive | inactive | inactive
CCCCOCCOC(=O)c1cccnc1 | inactive | inactive | inactive | inactive | inactive | inactive | inactive | inactive | inactive
CCOc1c(N2CCOCC2)cnn(C)c1=O | inactive | inactive | inactive | inactive | inactive | inactive | inactive | inactive | inactive
CNC(=O)c1c(I)c(NC(C)=O)c(I)c(C(=O)O)c1I | inactive | inactive | inactive | inactive | inactive | inactive | inactive | inactive | inactive
O=C(O)[C@@H](O)[C@H](O)[C@H](O)[C@@H](O)C(=O)O | inactive | inactive | inactive | inactive | inactive | inactive | inactive | inactive | inactive
c1ccc2occc2c1 | inactive | inactive | inactive | inactive | inactive | inactive | inactive | inactive | inactive
CCN(CC)C(=O)C1CN2CCc3cc(OC)c(OC)cc3C2CC1OC(C)=O (configuration not stated) | inactive | inactive | inactive | inactive | inactive | inactive | inactive | inactive | inactive
CCOC(=O)C(=O)CCc1ccccc1 | inactive | inactive | inactive | inactive | inactive | inactive | inactive | inactive | inactive
O=C(Oc1ccccc1)c1cccc(C(=O)Oc2ccccc2)c1 | inactive | inactive | inactive | inactive | inactive | inactive | inactive | inactive | inactive
O=C(O)c1ccccc1S | inactive | inactive | inactive | inactive | inactive | inactive | inactive | inactive | inactive
CC1(C)OC(=O)Nc2ccc(Br)cc21 | inactive | inactive | inactive | inactive | inactive | inactive | inactive | inactive | 10 µM (active)
